SMILES strings stand for the structures. About 83,000 compounds went through this panel and 20% of them were active in at least one assay; those are over-represented in the sample as a whole.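 Compound tested at a single concentration for 48 hours in 96-well plates; a percent growth value below 10 was scored as active.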 The source made the active and inactive calls.

The assay relates to MOLT-4 leukemia. Nature of the assay: NCI-60 one-dose screen, 48 h (100 = growth as untreated, 0 = no growth, -100 = all killed). The note with it: 10 µM unless noted.
For the compound `O=C1OC(Cc2ccccc2)C1c1ccccc1` (stereo not drawn), the growth is 101% (inactive).
With `O=C1Nc2cc(-c3ccc(NC(=O)c4ccccc4)cc3)ccc2/C1=C/c1ccc[nH]1` the figure was 92.8% (inactive); with `O=C(N/N=C/c1cc2ccccc2n2nnnc12)Nc1ccccc1`, 101% (inactive).
With `O=C1c2ccc3c4c(ccc(c24)C(=O)N1CCCNCc1ccccc1)C(=O)N(CCCNCc1ccccc1)C3=O` the figure was -32.3% (active); with `C=C1C(=O)O[C@H]2[C@H]1CC/C(COC(=O)NCCc1c[nH]c3ccc(OC)cc13)=C\CC[C@@]1(C)O[C@@H]21`, 3.53% (active); with `CCOc1ccc(Nc2nc(-c3ccc4c(c3)NC(=O)CO4)cs2)cc1`, 6.58% (active).
With `COc1ccc(C(=O)c2cc(C)c(OC)c(C)c2)c(OC)c1OC(=O)C(Cl)Cl` the figure was 20.7% (inactive); with `CN(C)c1ccc(Nc2c3ccccc3nc3cc(NC(=O)CCN4CCCC4)ccc23)cc1`, -8.89% (active).
For the compound `Cc1nc(N)nc(N[C@@H](C)c2nc3cccc(NCc4ccc(C(=O)NO)cc4)c3c(=O)n2-c2ccccc2)n1`, the growth was 32.9% (inactive).
As to `COc1ccc(C/C(=C(\C)c2ccc(OCCN3CCCC3)cc2)c2ccc(OCCN3CCCC3)cc2)cc1`, the growth is -17.5% (active).
Take `NC(=NCCCOc1ccc(F)cc1)Nc1ccc(Cl)cc1`: the growth was 23.5% (inactive).
For the compound `CCCOC(=O)N[C@H]1CCc2c(Cl)c(OC)c(OC)c(OC)c2-c2ccc(SC)c(=O)cc21`, the growth is 8.02% (active).
With `N#Cc1c(NC(=O)NCc2ccccc2)sc2c1CCCC2` the figure was 17.7% (inactive); with `NCCCCCCNc1cc(-c2cccc(OC(F)(F)F)c2)nc2ccc(N3CCCC3)cc12`, -20.7% (active).
With `C[C@H]1[C@H](C)CC[C@]2(C(=O)NCC#CCN3CCN(C)CC3)CC[C@]3(C)C(=CC[C@@H]4[C@@]5(C)Cc6c([nH]c7ccccc67)C(C)(C)[C@@H]5CC[C@]43C)[C@H]12` the figure was 44.6% (inactive).
Turning to `N#Cc1c(NCc2ccccc2I)sc2c1CCCCC2`, the growth is 84.2% (inactive).
With `CN1C(=O)NC(c2ccc3c(c2)OCO3)C=C1c1ccccc1` (stereo not drawn) the figure was 94.3% (inactive); with `COc1cc(/C=C\C(=O)O)ccc1OCc1ccccc1`, 96.3% (inactive).
`CCN(CC)c1ccc(/C=N/NC(=O)CSc2nc3ccccc3c(=O)n2Cc2ccc(S(N)(=O)=O)cc2)c(O)c1`: the growth was 11.1% (inactive).
With `Cc1ccc(S(=O)(=O)NNC(=O)/C(=C\c2ccc(Cl)cc2)c2nc3ccccc3s2)cc1` the figure was 80.1% (inactive).
With `CCOC(=O)[C@@H]1CCCN(S(=O)(=O)c2ccc(S(=O)(=O)N(CC)CC)c(F)c2)C1` the figure was 79.4% (inactive).
With `Cc1ccc(CNc2c3ccccc3nc3cc(NC(=O)CCN4CCCC4)ccc23)cc1` the figure was -33.5% (active).
With `COc1ccc(CC(C)=C(c2ccc(OCCN3CCCCCC3)cc2)c2ccc(OCCN3CCCCCC3)cc2)cc1`, the growth was -67.5% (active).
With `CCCCNC(=O)Oc1ccc(/C(=C(\C)c2ccccc2)c2ccc(OCCN3CCCCC3)cc2)cc1` the figure was 53.8% (inactive); with `Cn1c2ccccc2c2c3c(c4c5ccccc5n(C)c4c21)C(=O)OC3`, 89.7% (inactive); with `CNC(=O)c1cc(Cn2nc(C)c(NC(=O)Nc3ccc(Cl)c(C(F)(F)F)c3)c2C)ccn1`, 90.8% (inactive).
In the case of `O=C(Nc1ccc(NC(=O)c2cc(=O)[nH]c3ccccc23)cc1)Nc1cccc(Cl)c1`, the growth is 79.7% (inactive).
With `COc1ccc(C(=O)CSc2nc(-c3cc(OC)ccc3OC)cc(-c3ccc(Cl)cc3)c2C#N)cc1` the figure was 94.3% (inactive); with `Cc1cc(C)c(S(=O)(=O)Oc2ccccc2[N+](=O)[O-])c(C)c1`, 34.6% (inactive).
Consider `O=C(CCN1CCCC1)Nc1ccc2c(NCc3ccccc3)c3ccccc3nc2c1`, for which the growth was -17.5% (active).
With `CCN(CC)c1ccc(/C=N/NC(=O)CSc2nc3ccccc3c(=O)n2CCc2ccc(S(N)(=O)=O)cc2)c(O)c1` the figure was 7.09% (active); with `O=C(CSc1nc2sc3c(c2c(=O)n1-c1ccc(Cl)cc1)CCCC3)Nc1nc(-c2cccc(Br)c2)cs1`, 87.1% (inactive); with `COc1ccc(C(C)=O)c(OC)c1`, 102% (inactive).
For `COc1cccc(-c2nc3occn3c2-c2ccnc(NCCCNS(=O)(=O)c3ccc(C(F)(F)F)cc3)n2)c1`, the growth was 69% (inactive).
With `C=C1C(=O)O[C@H]2[C@H]1CC/C(C(=O)NCCCCCNC(=O)/C1=C/CC[C@@]3(C)O[C@H]3[C@H]3OC(=O)C(=C)[C@@H]3CC1)=C\CC[C@@]1(C)O[C@@H]21` the figure was 96.2% (inactive); with `C=C1C(=O)O[C@H]2[C@H]1CC/C(COC(=O)NCc1c[nH]c3ccc(F)cc13)=C\CC[C@@]1(C)O[C@@H]21`, 3.81% (active); with `Cc1cc2nc3c4cccc(O)c4n(CCN(C)C)c3nc2cc1C`, 6.01% (active).
With `O=C(Cc1ccccc1)NNc1nc(Cl)nc(N2CCN(C(c3ccccc3)c3ccccc3)CC2)n1` the figure was 36.3% (inactive).

For the origin of these results see PubChem BioAssay (NCI).
